From the supplement of paper PMC10338343
± gives the standard deviation.

Columns and labels:
[1] = test system: MILI (PIWIL2) piRISC loaded with L1MC piRNA (26 nt); assay: pre-steady-state target cleavage rate (min^-1); guide: L1MC piRNA 5'p-UAACUAAAUACUAUGCAAGCUGUAGG; higher = faster piRNA-guided slicing of the target
Procedure, shortened: (§1)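 Cleave-'n-Seq used a transcribed, DNA-blocked target RNA library at 0.1 nM and active affinity-purified piRISC with one synthetic guide at 1 nM, with or without 500 nM GTSF1 partner protein, in HEPES–potassium acetate buffer at 33 °C for 0–8 or 0–960 min. Uncleaved targets were sequenced and normalised to depth and to weakly complementary targets, and three trials were pooled with k3 capped at 0.0001 min^-1. The pre-steady-state cleavage rate was estimated by a burst-and-steady-state fit.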

[2] = test system: EfPiwi piRISC loaded with L1MC piRNA (26 nt); assay: pre-steady-state target cleavage rate (min^-1); auxiliary factor: 500 nM Ephydatia muelleri Gtsf1; guide: L1MC piRNA 5'p-UAACUAAAUACUAUGCAAGCUGUAGG; MIWI and MILI are mouse PIWI proteins and EfPiwi is from a freshwater sponge; tags in brackets are library labels; higher = faster piRNA-guided slicing of the target
Procedure, shortened: as §1

[3] = auxiliary factor: 500 nM mouse GTSF1
[4] = auxiliary factor: none (no GTSF1)

| Sequence | pre-steady-state target cleavage rate [1, 3] | pre-steady-state target cleavage rate [1, 4] | pre-steady-state target cleavage rate [2] |
| --- | --- | --- | --- |
| UCCUCCUACAGCUUGGAAAGUAUUUAGUUA | 0.141 ± 0.014 | 0.00715 ± 0.0023 | 0.0615 ± 0.013 |
| UCCUGGAUCAGCUUGCAUAGUAAUUAGUUA | 0.233 ± 0.013 | 0.0101 ± 0.0024 | 0.0264 ± 0.0082 |
| UCCUGGAACGGCUUGCAUAGUAUUUAGUUA | 0.259 ± 0.017 | 0.0129 ± 0.0024 | 0.0243 ± 0.0075 |
| UCCUGGAUGUCCUCUGCAUAGUAUUUAGUUA | 0.0405 ± 0.0082 | 0.00562 ± 0.0033 | 0.00412 ± 0.003 |
| UCCUGGAUGCGCUUGCAUAGUAUUUAGUUA | 0.239 ± 0.016 | 0.0108 ± 0.0028 | 0.0286 ± 0.0065 |
| UCCUGGAUCAGCUUGCAUACUAUUUAGUUA | 0.0716 ± 0.011 | 0.0037 ± 0.0021 | 0.0114 ± 0.0021 |
| UCCUGCUAGUGCUUGCAUAGUAUUUAGUUA | 0.0937 ± 0.017 | 0.00303 ± 0.0022 | 0.00363 ± 0.0014 |
| UCCUGGAUGUGCUUGUAUAGUAUUUAGUUA | 0.142 ± 0.017 | 0.0136 ± 0.004 | 0.0218 ± 0.0071 |
| UCCUGGAUGAGCUAGCAUACUAUUUAGUUA | 0.0848 ± 0.017 | 0.00398 ± 0.0027 | 0.00286 ± 0.002 |
| UCCUCGUACAGCUUGCAUAGUAUAUAGUUA | 0.251 ± 0.02 | 0.00528 ± 0.0018 | 0.0103 ± 0.0042 |
| UCCUGCUACAGCUAGCAUAGUUUUUAGUUA | 0.0836 ± 0.014 | 0.00345 ± 0.0024 | 0.00472 ± 0.0016 |
| UCCUGGAACAGGUUGCAUAGUAUUAAGUUA | 0.213 ± 0.023 | 0.00415 ± 0.0022 | 0.00329 ± 0.0021 |
| UCCUGGAUGUGCUUCAUAGUAUUUAGUUA | 0.046 ± 0.01 | 0.00455 ± 0.002 | 0.00929 ± 0.0056 |
| UCCUGGAACAGCAUGCAUAGUAUUUAGUAA | 0.214 ± 0.019 | 0.00404 ± 0.0034 | 0.00384 ± 0.0023 |
| UCCUCCUACAGCUUGCAAAGUAUUUAGUAA | 0.142 ± 0.016 | 0.00404 ± 0.0019 | 0.00609 ± 0.0029 |
| UCCUGCUACAGGUAGCAUAGUAUUUAGUUA | 0.367 ± 0.031 | 0.00651 ± 0.0037 | 0.0207 ± 0.0042 |
| UCCUGGUACAGCUUGGCAUAGUAUUUAGUUA | 0.4 ± 0.093 | 0.00473 ± 0.0036 | 0.05 ± 0.016 |
| UCCUGCUUACAGCUUGCAUAGUAUUUAGUUA | 0.451 ± 0.043 | 0.0088 ± 0.0032 | 0.0638 ± 0.015 |
| UCCUGGUACAGCUUGCGUAGUAUUUAGUUA | 0.219 ± 0.021 | 0.014 ± 0.004 | 0.0273 ± 0.0095 |
